Data published in PubChem BioAssay (EPA / NIEHS).
The source made the active and inactive calls. Rule for the calls: active = hit-call score of the fitted dose curve at least 0.9, where 1 is the maximum; inactive = score below 0.9.

Read-out: Interferon-gamma inducible Protein 10 (IP10), CXCL10 (gene 3627)
Assay: BSK_KF3CT_IP10: BioMAP Diversity Plus: KF3CT Assay for Interferon-gamma inducible Protein 10 (IP10) Biomarker Activity (AID 2283068)
Conditions: primary human keratinocytes with fibroblasts; actives raise or lower the signal
Procedure: BSK_KF3CT is a cell-based, multiplexed-readout assay that uses keratinocytes and foreskin fibroblasts, a human skin primary cell co-culture, with measurements taken at 24 hours after chemical dosing in a 96-well plate.BSK_KF3CT_IP10 is an assay component measured in the BSK_KF3CT assay. It measures IP-10 antibody related to regulation of gene expression using ELISA technology.Data from the assay component BSK_KF3CT_IP10 was analyzed into 1 assay endpoint. This assay endpoint, BSK_KF3CT_IP10, was analyzed with bidirectional fitting relative to DMSO as the negative control and baseline of activity. Using a type of binding reporter, gain or loss-of-signal activity can be used to understand changes in the signaling as they relate to the gene CXCL10. Furthermore, this assay endpoint can be referred to as a primary readout, because this assay has produced multiple assay endpoints where this one serves a signaling function. To generalize the intended target to other relatable targets, this assay endpoint is annotated to the cytokine intended target family, where the subfamily is chemotactic factor.
The levels of cell surface (or secreted, indicated by the prefix "s") biomarker endpoints were measured by ELISA. Overt cytotoxicity to cells in confluent adherent cultures (all systems other than the BT system) was assessed by measuring total protein levels using sulforhodamine B (SRB) staining in parallel cultures at the time of biomarker measurements, indicated as SRB endpoints. For proliferation assays for adherent cell types, individual cell types are cultured at sub-confluence and relative cell numbers quantified by SRB staining at time points optimized for each system (48 h: 3C and CASM3C systems; 72 h: BT and HDF3CGF systems; 96 h: SAg system). SRB was performed by staining cells with 0.1% SRB after fixation with 10% TCA and reading wells at 560 nm.Viability and proliferation of PBMC (T cells) was quantified by Alamar Blue reduction for the SAg and BT systems. For PBMC viability (referred to as PBMC Cytotoxicity within the assay endpoint names), cells were plated (75,000/well in a 96-well plate) and then chemical samples added for 1 h before addition of activators, SEB and TSST-1 (20 ng/mL final concentration each). Cells were incubated for 90 h. Then, Alamar Blue (20 uL/well) (Invitrogen, Cat DAL1100) was added for 6 h, and the plates were read with a fluorescence microplate reader at 546/580 nm (excitation/emission). For PBMC proliferation, cells were plated and activated as above but incubated for only 16 h prior to addition of Alamar Blue. Plates were read after 6 h.

SMILES	AC50	outcome
CCCOCC(=Nc1ccc(Cl)cc1C(F)(F)F)n1ccnc1	29.1 µM (active)	
CSc1nnc(C(C)(C)C)c(=O)n1N		inactive
CCOP(=S)(OCC)Oc1ccc2c(C)c(Cl)c(=O)oc2c1		inactive
CCC(=NOC/C=C/Cl)C1=C(O)CC(C2CCOCC2)CC1=O (stereo not given)		inactive
CNc1cnn(-c2cccc(C(F)(F)F)c2)c(=O)c1Cl		inactive
CCOP(=S)(Oc1cnc(C(C)(C)C)nc1)OC(C)C (stereo not given)	18.4 µM (active)	
CCCCN(CC)c1c([N+](=O)[O-])cc(C(F)(F)F)cc1[N+](=O)[O-]	27.9 µM (active)	
C[Si](Cn1cncn1)(c1ccc(F)cc1)c1ccc(F)cc1		inactive
CC(C)N(C(=O)SCC(Cl)=C(Cl)Cl)C(C)C	36.3 µM (active)	
Cc1nn(-c2cc(NS(C)(=O)=O)c(Cl)cc2Cl)c(=O)n1C(F)F		inactive
CN(C)C(=O)Nc1cccc(C(F)(F)F)c1		inactive
CC(C)=CC1C(C(=O)OCN2C(=O)C3=C(CCCC3)C2=O)C1(C)C (stereo not given)		inactive
O=C(O)c1cc(Oc2ccc(C(F)(F)F)cc2Cl)ccc1[N+](=O)[O-]		inactive
CSc1nc(NC(C)C)nc(NC(C)C)n1		inactive
CCCCSP(=O)(SCCCC)SCCCC		inactive
O=[N+]([O-])c1cc(C(F)(F)F)c(Cl)c([N+](=O)[O-])c1Nc1ncc(C(F)(F)F)cc1Cl	7.9 µM (active)	
CCc1cccc(C)c1N(C(=O)CCl)C(C)COC (stereo not given)	33.2 µM (active)	
CCCSP(=O)(OCC)SCCC		inactive
C#CC(C)(C)NC(=O)c1cc(Cl)cc(Cl)c1		inactive
FC(F)C(F)(F)OCC(Cn1cncn1)c1ccc(Cl)cc1Cl (stereo not given)		inactive

SMILES	AC50	outcome
CC1(C(=O)Nc2ccc(O)c(Cl)c2Cl)CCCCC1		inactive
CCCOc1nn(C(=O)NS(=O)(=O)c2ccccc2C(=O)OC)c(=O)n1C		inactive
COP(=O)(OC)C(O)C(Cl)(Cl)Cl (stereo not given)		inactive
COc1ccc(C(=CC(=O)N2CCOCC2)c2ccc(Cl)cc2)cc1OC		inactive
Nc1nc(N)nc(NC2CC2)n1		inactive
N#CSCSC#N	8.38 µM (active)	
CC(C1CC1)C(O)(Cn1cncn1)c1ccc(Cl)cc1 (stereo not given)		inactive
CCOP(=S)(OCC)Oc1ccc([N+](=O)[O-])cc1	32.7 µM (active)	
Cc1cc(C2CC2)nc(Nc2ccccc2)n1	20 µM (active)	
CCOP(=S)(OCC)Oc1cc(C)nc(C(C)C)n1		inactive
CCOP(=O)(NC(C)C)Oc1ccc(SC)c(C)c1 (stereo not given)		inactive
COc1cccc(C(=O)NN(C(=O)c2cc(C)cc(C)c2)C(C)(C)C)c1C		inactive
CCCSP(=O)(OCC)Oc1ccc(Br)cc1Cl (stereo not given)		inactive
CCc1cccc(CC)c1N(COC)C(=O)CCl		inactive
CCOP(=S)(OCC)OC(Cl)C(Cl)(Cl)Cl (stereo not given)		inactive
CC1=NNC(=O)N(/N=C/c2cccnc2)C1		inactive
CN(C)[C@@H]1C(=O)C(C(N)=O)=C(O)[C@@]2(O)C(=O)C3=C(O)c4c(O)cccc4[C@@](C)(O)[C@H]3[C@H](O)[C@@H]12		inactive
O=c1ccc(=O)[nH][nH]1		inactive
CCOP(=O)(OCC)Oc1cc(C)nc(C(C)C)n1		inactive
CNC(=O)ON=C(C)SC		inactive
